From publication PMC7862700, “An all-to-all approach to the identification of sequence-specific readers for epigenetic DNA modifications on cytosine” come the findings set out here.

Common to all, as to assay: DAPPL (digital affinity profiling via proximity ligation, sequencing); 10 mM Tris-HCl pH 7.5, 50 mM NaCl, 1 mM DTT, 4% glycerol, room temperature, 30 min; GST-TFs on glutathione beads, 16-mer random dsDNA library, 0.1% formaldehyde crosslink after washing; high values mean tight binding
Conditions in all cases: protein: recombinant; tags: N-terminal GST; dsDNA, one strand shown

One experiment concerns the target T1, FLI1 (Homo sapiens, UniProt Q01543 1-452).
T1 sequence: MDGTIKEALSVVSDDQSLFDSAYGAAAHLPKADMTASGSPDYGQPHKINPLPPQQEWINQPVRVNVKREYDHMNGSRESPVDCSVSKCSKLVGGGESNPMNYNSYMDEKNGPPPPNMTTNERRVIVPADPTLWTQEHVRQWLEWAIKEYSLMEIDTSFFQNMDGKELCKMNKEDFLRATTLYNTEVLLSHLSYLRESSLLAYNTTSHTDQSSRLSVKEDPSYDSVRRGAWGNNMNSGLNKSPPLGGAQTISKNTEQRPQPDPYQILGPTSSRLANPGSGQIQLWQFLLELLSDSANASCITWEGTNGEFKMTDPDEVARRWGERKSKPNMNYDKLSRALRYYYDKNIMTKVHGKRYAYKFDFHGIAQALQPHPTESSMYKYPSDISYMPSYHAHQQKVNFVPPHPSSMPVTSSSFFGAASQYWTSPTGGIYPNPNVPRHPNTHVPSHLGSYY
In outline: (§1)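 Sequencing on an Illumina NextSeq500 followed washing, crosslinking with 0.1% formaldehyde, proximity ligation (BsaI/T4 ligase, 1 h, 37 °C) and PCR amplification of pools that had been incubated for 30 min at room temperature with 200 nmole of a random double-stranded 16-mer DNA library in Tris/NaCl/DTT/glycerol buffer. Each pool held DNA-barcoded human transcription factors, expressed in yeast as GST fusions and captured on glutathione beads, plus a tag-only sample. Binding signal is a hexamer's read frequency for a factor divided by its frequency in the tag-only sample.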

Another experiment addresses T2, ELK1 (Homo sapiens, UniProt P19419 1-428).
T2 sequence: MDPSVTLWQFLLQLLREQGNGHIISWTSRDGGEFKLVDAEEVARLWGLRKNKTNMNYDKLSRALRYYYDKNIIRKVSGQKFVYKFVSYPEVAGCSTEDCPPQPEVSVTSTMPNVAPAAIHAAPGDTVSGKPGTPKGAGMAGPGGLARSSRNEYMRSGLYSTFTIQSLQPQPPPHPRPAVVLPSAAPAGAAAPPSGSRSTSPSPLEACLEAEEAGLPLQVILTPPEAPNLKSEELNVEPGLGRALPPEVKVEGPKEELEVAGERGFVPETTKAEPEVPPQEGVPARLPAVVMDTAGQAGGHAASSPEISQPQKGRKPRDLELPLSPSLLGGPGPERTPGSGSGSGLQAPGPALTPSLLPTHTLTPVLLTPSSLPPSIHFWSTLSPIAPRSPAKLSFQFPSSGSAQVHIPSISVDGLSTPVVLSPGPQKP
In outline:
as §1

The target of a further experiment is T3, GABPA (Homo sapiens, UniProt Q06546 1-454).
T3 sequence: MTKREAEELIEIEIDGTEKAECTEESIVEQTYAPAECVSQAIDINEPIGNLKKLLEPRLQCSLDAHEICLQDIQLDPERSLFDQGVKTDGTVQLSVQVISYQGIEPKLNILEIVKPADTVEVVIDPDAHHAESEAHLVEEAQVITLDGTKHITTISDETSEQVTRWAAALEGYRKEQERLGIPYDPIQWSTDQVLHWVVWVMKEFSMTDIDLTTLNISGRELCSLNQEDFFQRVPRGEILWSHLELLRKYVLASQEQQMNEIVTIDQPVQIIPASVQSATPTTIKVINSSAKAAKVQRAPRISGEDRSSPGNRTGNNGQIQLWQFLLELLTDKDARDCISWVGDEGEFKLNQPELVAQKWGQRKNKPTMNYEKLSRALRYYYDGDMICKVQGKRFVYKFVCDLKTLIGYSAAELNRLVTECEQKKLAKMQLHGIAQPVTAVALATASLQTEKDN
In outline:
as §1

The next experiment deals with T4, ERG (Homo sapiens, UniProt P11308 1-479).
T4 sequence: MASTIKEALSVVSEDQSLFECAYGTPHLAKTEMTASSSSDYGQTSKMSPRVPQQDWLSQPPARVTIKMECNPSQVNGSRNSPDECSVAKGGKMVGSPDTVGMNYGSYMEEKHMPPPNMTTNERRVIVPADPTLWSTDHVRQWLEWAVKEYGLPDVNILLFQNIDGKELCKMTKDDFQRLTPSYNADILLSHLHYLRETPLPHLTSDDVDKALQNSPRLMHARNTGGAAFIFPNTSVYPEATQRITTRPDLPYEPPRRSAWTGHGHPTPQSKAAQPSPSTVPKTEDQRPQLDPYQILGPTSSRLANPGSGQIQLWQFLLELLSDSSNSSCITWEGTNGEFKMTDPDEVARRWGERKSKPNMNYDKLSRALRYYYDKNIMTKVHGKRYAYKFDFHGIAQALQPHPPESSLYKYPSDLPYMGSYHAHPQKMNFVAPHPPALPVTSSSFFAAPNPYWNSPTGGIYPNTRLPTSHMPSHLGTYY
In outline: as §1

For a further experiment, the target named is ELF1 (Homo sapiens, UniProt P32519 1-619). In outline: as §1
A further experiment has as its target T5, EHF (Homo sapiens, UniProt Q9NZC4 1-300).
T5 sequence: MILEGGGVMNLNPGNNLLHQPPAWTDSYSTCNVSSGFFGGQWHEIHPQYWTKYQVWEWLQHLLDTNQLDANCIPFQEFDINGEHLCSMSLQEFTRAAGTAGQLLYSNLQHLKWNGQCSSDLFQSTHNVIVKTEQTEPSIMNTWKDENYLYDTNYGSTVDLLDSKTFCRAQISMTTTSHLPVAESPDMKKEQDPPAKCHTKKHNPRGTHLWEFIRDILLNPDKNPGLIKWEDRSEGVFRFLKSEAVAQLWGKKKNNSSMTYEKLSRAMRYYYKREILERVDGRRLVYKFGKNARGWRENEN
In outline:
as §1

A further experiment has as its target SPI1 (Homo sapiens, UniProt P17947 1-270). Summed up:
as §1

The next experiment addresses SPIB (Homo sapiens, UniProt Q01892 1-262). In outline:
as §1

The target of a further experiment is T6, FEV (Homo sapiens, UniProt Q99581 1-238).
T6 sequence: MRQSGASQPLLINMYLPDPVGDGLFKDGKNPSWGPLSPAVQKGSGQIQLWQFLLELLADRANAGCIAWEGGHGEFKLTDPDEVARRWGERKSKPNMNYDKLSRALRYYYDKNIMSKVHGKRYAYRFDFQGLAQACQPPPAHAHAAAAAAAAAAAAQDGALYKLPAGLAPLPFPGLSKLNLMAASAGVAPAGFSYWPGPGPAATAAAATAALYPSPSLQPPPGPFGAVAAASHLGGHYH
Summed up: as §1

The next experiment addresses ETV5 (Homo sapiens, UniProt P41161 1-510). Summed up: as §1
The next experiment deals with T7, SPIC (Homo sapiens, UniProt Q8N5J4 1-248).
T7 sequence: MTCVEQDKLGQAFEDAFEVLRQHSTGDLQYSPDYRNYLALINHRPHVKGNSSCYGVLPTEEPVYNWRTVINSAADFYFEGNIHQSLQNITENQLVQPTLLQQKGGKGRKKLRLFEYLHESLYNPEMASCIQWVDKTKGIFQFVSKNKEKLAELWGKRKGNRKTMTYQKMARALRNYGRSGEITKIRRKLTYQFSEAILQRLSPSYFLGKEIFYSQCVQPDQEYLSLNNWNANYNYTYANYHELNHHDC
Summed up:
as §1

In another experiment the target is ELF4 (Homo sapiens, UniProt Q99607 1-663). Summed up: as §1
For the next experiment, the target named is ETV1 (Homo sapiens, UniProt P50549 1-477). In outline: as §1
The target in the next experiment is T8, ETV3L (Homo sapiens, UniProt Q6ZN32 1-361).
T8 sequence: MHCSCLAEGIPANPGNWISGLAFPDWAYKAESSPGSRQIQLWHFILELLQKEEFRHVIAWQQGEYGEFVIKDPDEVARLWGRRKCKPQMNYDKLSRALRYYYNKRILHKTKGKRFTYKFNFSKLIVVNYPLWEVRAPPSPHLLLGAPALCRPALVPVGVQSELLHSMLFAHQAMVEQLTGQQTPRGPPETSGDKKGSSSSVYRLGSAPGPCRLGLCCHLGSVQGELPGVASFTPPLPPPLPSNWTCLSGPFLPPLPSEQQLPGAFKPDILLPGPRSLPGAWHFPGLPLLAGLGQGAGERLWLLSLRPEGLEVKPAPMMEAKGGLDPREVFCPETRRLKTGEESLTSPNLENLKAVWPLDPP
Summed up: as §1

The target in another experiment is T9, ETS2 (Homo sapiens, UniProt P15036 1-469).
T9 sequence: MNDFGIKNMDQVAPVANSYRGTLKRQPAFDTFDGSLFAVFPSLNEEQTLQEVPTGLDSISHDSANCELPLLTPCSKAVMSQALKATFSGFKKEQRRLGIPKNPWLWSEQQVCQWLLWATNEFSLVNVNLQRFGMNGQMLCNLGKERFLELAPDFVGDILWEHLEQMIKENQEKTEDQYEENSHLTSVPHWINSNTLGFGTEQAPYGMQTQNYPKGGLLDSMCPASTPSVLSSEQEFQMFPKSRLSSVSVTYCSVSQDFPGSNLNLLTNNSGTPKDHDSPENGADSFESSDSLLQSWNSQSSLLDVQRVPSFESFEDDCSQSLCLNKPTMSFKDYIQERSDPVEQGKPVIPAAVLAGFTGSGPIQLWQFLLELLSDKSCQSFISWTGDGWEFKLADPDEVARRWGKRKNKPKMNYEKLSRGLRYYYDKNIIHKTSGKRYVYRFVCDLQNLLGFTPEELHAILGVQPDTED
In outline:
as §1

For another experiment, the target named is T10, ELF5 (Homo sapiens, UniProt Q9UKW6-2 1-255).
T10 sequence: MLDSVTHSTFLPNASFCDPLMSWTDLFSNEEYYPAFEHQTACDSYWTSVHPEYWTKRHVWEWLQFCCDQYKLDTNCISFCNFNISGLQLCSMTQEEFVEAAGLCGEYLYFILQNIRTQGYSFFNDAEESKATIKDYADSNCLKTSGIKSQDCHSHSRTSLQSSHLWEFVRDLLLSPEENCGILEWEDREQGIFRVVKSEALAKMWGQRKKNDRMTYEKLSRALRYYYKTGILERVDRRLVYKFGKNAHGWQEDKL
Summed up: as §1

For a further experiment, the target named is T11, ETV3 (Homo sapiens, UniProt P41162-2 1-143).
T11 sequence: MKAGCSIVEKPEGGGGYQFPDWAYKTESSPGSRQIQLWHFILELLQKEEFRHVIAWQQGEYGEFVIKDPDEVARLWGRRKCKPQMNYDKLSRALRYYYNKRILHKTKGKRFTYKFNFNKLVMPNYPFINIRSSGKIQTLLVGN
Summed up: as §1

Sequence of ELF1 (P32519 whole entry): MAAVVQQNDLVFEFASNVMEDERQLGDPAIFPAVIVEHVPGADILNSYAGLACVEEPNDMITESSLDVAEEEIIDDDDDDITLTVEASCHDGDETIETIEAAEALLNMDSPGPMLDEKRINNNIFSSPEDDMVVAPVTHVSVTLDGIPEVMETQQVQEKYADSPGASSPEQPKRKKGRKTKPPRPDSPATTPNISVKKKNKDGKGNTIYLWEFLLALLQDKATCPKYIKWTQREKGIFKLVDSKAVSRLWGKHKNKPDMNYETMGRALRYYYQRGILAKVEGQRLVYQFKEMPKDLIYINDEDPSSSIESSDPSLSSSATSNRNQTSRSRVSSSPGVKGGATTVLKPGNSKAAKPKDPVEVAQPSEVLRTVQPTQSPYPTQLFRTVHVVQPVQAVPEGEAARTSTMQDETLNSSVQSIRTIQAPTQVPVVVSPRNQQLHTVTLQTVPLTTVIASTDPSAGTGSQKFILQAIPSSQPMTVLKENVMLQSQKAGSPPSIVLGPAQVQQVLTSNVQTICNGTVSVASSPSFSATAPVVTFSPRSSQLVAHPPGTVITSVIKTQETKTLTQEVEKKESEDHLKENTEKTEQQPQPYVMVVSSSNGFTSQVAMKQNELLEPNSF
Sequence of ELF4 (Q99607 whole entry): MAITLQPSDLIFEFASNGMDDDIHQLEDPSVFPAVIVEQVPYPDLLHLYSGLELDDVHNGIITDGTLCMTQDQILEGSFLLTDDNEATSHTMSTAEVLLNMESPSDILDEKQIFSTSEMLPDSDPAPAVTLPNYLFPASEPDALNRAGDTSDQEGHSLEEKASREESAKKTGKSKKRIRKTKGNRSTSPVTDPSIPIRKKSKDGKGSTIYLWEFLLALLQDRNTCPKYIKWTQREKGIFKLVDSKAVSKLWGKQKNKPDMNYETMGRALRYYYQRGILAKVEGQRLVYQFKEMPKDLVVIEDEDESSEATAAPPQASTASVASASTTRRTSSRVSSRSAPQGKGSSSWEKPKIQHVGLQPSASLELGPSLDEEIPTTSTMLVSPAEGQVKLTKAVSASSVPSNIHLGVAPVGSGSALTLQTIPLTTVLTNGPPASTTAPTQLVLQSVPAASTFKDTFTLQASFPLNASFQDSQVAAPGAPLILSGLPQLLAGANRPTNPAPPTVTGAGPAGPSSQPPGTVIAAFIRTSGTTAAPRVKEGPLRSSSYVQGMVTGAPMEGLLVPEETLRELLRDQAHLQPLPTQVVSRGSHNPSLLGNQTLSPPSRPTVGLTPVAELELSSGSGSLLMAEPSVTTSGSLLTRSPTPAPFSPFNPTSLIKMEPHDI
Sequence of SPIB (Q01892 whole entry): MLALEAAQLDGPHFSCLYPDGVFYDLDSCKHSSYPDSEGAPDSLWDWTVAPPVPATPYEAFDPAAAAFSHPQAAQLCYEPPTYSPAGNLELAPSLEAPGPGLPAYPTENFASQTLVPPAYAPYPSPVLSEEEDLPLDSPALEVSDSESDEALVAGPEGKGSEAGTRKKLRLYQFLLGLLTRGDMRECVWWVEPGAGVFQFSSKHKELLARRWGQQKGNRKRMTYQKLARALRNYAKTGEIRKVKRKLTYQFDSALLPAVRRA
Sequence of ETV5 (P41161 whole entry): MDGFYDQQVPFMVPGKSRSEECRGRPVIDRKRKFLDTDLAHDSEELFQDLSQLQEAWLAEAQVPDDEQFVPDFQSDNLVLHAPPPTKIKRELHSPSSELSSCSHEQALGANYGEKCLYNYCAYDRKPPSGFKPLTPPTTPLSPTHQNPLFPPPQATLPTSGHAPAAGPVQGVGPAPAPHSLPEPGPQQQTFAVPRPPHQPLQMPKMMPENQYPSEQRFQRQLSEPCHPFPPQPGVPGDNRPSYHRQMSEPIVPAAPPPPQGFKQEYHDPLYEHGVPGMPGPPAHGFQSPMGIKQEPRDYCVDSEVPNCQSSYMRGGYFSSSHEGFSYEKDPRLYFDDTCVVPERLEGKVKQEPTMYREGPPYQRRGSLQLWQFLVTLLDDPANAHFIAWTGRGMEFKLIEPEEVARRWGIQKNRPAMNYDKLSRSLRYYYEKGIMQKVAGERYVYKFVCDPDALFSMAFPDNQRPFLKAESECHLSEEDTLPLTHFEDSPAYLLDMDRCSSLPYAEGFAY
Sequence of ETV1 (P50549 whole entry): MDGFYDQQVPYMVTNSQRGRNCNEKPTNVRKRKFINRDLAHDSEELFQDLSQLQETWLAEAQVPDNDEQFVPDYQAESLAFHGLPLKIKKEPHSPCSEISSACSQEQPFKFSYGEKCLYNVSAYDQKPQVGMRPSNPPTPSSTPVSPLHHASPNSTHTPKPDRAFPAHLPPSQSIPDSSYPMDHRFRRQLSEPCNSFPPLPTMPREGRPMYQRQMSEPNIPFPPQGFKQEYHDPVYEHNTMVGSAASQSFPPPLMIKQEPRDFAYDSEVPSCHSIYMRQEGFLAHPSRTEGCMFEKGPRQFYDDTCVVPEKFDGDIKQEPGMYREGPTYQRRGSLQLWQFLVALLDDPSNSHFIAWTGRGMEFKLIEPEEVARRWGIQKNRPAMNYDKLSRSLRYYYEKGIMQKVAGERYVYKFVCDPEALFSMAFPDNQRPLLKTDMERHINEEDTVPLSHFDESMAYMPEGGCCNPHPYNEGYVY

GGGTTC: the binding signal with FLI1 was 1.06 fold enrichment (6-mer frequency, TF over GST control); with ELK1, 1.02 fold enrichment (6-mer frequency, TF over GST control); with GABPA, 1.01 fold enrichment (6-mer frequency, TF over GST control); in the experiment with ERG, 1.04 fold enrichment (6-mer frequency, TF over GST control); in the experiment with ELF1 it was 1.11 fold enrichment (6-mer frequency, TF over GST control); with EHF, 1.02 fold enrichment (6-mer frequency, TF over GST control). In addition, the binding signal is 1.11 fold enrichment (6-mer frequency, TF over GST control) with SPI1; 1.09 fold enrichment (6-mer frequency, TF over GST control) in the experiment with SPIB; 1.03 fold enrichment (6-mer frequency, TF over GST control) with FEV; 1.08 fold enrichment (6-mer frequency, TF over GST control) with ETV5; 1.02 fold enrichment (6-mer frequency, TF over GST control) with SPIC; 1.12 fold enrichment (6-mer frequency, TF over GST control) with ELF4. In addition, the binding signal with ETV1 was 1.08 fold enrichment (6-mer frequency, TF over GST control); with ETV3L, 1.09 fold enrichment (6-mer frequency, TF over GST control); with ETS2, 1.07 fold enrichment (6-mer frequency, TF over GST control); in the experiment with ELF5 it was 1.1 fold enrichment (6-mer frequency, TF over GST control); with ETV3, 1.1 fold enrichment (6-mer frequency, TF over GST control).
